Results as given in ChEMBL document CHEMBL2218924, “A broad activity screen in support of a chemogenomic map for kinase signalling research and drug discovery” (Biochem J, 2013).

Key:
[1] = molecular target: Focal adhesion kinase 1 (Homo sapiens) (UniProt Q05397); conditions: at 10 µM
[2] = molecular target: Fibroblast growth factor receptor 1 (Homo sapiens) (UniProt P11362); conditions: at 1 µM
[3] = molecular target: Fibroblast growth factor receptor 1 (Homo sapiens) (UniProt P11362); conditions: at 10 µM
[4] = molecular target: Fibroblast growth factor receptor 2 (Homo sapiens) (UniProt P21802); conditions: at 1 µM
[5] = molecular target: Fibroblast growth factor receptor 2 (Homo sapiens) (UniProt P21802); conditions: at 10 µM
[6] = molecular target: Fibroblast growth factor receptor 3 (Homo sapiens) (UniProt P22607); conditions: at 1 µM
Sequence of Fibroblast growth factor receptor 3 (Homo sapiens) (P22607 23-806 limits assumed): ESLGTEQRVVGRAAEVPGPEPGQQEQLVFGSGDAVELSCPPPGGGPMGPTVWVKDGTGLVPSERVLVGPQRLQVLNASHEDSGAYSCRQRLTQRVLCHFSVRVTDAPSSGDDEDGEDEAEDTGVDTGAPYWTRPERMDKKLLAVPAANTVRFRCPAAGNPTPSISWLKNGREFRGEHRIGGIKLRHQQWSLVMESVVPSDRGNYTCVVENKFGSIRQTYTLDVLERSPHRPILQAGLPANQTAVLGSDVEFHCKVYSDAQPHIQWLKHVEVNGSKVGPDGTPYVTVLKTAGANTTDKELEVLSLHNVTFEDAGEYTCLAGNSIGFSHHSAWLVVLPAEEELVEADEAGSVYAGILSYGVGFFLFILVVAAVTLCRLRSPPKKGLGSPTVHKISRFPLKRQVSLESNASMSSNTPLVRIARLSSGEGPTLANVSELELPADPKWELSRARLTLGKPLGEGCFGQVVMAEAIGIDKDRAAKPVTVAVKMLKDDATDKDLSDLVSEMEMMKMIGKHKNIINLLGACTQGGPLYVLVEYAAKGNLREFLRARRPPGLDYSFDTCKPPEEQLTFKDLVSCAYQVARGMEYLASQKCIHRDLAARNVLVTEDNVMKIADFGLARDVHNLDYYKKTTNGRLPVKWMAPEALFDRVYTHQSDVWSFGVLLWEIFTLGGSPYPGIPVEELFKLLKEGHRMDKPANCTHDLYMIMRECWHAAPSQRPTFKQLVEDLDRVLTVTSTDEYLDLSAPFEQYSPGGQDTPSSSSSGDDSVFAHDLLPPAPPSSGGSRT

[7] = molecular target: Fibroblast growth factor receptor 3 (Homo sapiens) (UniProt P22607); conditions: at 10 µM
[8] = molecular target: Fibroblast growth factor receptor 4 (Homo sapiens) (UniProt P22455); conditions: at 1 µM
Sequence of Fibroblast growth factor receptor 4 (Homo sapiens) (P22455 22-802 limits assumed): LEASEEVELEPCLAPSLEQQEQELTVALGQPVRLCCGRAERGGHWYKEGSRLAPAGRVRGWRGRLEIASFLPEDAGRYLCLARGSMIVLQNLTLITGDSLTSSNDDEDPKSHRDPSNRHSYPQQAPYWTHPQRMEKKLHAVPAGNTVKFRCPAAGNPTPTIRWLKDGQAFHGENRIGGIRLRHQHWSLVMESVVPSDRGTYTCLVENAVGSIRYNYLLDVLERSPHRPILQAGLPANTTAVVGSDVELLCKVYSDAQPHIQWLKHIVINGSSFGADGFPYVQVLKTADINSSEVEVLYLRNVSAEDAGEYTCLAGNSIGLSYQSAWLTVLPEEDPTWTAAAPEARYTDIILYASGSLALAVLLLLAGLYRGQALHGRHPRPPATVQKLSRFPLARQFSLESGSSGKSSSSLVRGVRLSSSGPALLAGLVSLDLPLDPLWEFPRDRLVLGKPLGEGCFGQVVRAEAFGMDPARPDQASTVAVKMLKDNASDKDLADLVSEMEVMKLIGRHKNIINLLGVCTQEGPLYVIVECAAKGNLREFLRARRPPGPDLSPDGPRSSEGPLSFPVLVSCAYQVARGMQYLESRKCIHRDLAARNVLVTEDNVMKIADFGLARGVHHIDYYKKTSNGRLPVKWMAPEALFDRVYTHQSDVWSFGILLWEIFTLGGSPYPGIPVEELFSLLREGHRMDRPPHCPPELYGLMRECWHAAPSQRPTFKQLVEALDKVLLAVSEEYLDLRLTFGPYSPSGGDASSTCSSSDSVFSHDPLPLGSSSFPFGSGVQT

[9] = molecular target: Fibroblast growth factor receptor 4 (Homo sapiens) (UniProt P22455); conditions: at 10 µM
[10] = molecular target: Tyrosine-protein kinase Fer (Homo sapiens) (UniProt P16591); conditions: at 1 µM
[11] = molecular target: Tyrosine-protein kinase Fer (Homo sapiens) (UniProt P16591); conditions: at 10 µM
[12] = molecular target: Tyrosine-protein kinase Fes/Fps (Homo sapiens) (UniProt P07332); conditions: at 1 µM
[13] = molecular target: Tyrosine-protein kinase Fes/Fps (Homo sapiens) (UniProt P07332); conditions: at 10 µM
[14] = molecular target: Tyrosine-protein kinase Fgr (Homo sapiens) (UniProt P09769); conditions: at 1 µM
Sequence of Tyrosine-protein kinase Fgr (Homo sapiens) (P09769 2-529 limits assumed): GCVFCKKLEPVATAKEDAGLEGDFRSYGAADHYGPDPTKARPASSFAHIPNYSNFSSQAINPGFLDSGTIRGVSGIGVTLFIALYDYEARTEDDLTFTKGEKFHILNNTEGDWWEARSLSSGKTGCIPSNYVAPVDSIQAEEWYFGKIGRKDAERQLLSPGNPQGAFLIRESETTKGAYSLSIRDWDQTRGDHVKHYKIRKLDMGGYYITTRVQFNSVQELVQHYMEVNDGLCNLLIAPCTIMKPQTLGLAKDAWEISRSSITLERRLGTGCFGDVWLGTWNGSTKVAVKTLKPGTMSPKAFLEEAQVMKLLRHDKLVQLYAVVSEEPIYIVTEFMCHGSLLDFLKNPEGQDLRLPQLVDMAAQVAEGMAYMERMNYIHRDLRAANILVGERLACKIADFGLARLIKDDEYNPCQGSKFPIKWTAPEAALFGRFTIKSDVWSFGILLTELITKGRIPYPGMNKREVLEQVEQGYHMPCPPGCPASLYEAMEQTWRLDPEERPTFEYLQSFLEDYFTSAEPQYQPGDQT

[15] = molecular target: Tyrosine-protein kinase Fgr (Homo sapiens) (UniProt P09769); conditions: at 10 µM
[16] = molecular target: Vascular endothelial growth factor receptor 1 (Homo sapiens) (UniProt P17948); conditions: at 1 µM
[17] = molecular target: Vascular endothelial growth factor receptor 1 (Homo sapiens) (UniProt P17948); conditions: at 10 µM
[18] = molecular target: Receptor-type tyrosine-protein kinase FLT3 (Homo sapiens) (UniProt P36888); conditions: at 1 µM
Sequence of Receptor-type tyrosine-protein kinase FLT3 (Homo sapiens) (P36888 whole entry): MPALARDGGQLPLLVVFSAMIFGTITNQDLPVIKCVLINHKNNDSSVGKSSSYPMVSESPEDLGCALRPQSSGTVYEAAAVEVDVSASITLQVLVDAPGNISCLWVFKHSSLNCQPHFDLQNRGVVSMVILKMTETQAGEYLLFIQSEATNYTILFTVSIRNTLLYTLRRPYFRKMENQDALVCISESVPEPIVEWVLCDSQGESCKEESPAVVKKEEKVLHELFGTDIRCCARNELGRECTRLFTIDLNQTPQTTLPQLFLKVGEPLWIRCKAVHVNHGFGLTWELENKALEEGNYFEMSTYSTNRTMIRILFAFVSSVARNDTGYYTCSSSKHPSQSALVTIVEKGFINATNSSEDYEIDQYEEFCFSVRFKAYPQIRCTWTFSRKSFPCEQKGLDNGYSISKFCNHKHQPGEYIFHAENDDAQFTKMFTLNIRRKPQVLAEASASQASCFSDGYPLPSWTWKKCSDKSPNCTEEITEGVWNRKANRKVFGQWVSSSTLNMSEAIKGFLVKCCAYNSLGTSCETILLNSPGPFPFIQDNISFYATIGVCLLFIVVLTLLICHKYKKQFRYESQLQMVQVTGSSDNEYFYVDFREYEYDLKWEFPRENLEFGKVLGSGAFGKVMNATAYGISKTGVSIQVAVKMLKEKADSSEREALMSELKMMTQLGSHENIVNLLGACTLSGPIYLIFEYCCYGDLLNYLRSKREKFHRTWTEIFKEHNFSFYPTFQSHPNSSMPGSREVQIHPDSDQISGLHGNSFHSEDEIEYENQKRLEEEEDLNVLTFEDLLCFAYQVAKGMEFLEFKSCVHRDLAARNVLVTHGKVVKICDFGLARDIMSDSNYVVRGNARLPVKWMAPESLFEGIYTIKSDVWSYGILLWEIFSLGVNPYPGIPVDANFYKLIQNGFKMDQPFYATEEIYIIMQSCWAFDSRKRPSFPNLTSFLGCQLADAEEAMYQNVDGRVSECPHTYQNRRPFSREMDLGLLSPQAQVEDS

[19] = molecular target: Receptor-type tyrosine-protein kinase FLT3 (Homo sapiens) (UniProt P36888); conditions: at 10 µM
[20] = molecular target: Vascular endothelial growth factor receptor 3 (Homo sapiens) (UniProt P35916); conditions: at 1 µM
Sequence of Vascular endothelial growth factor receptor 3 (Homo sapiens) (P35916 whole entry): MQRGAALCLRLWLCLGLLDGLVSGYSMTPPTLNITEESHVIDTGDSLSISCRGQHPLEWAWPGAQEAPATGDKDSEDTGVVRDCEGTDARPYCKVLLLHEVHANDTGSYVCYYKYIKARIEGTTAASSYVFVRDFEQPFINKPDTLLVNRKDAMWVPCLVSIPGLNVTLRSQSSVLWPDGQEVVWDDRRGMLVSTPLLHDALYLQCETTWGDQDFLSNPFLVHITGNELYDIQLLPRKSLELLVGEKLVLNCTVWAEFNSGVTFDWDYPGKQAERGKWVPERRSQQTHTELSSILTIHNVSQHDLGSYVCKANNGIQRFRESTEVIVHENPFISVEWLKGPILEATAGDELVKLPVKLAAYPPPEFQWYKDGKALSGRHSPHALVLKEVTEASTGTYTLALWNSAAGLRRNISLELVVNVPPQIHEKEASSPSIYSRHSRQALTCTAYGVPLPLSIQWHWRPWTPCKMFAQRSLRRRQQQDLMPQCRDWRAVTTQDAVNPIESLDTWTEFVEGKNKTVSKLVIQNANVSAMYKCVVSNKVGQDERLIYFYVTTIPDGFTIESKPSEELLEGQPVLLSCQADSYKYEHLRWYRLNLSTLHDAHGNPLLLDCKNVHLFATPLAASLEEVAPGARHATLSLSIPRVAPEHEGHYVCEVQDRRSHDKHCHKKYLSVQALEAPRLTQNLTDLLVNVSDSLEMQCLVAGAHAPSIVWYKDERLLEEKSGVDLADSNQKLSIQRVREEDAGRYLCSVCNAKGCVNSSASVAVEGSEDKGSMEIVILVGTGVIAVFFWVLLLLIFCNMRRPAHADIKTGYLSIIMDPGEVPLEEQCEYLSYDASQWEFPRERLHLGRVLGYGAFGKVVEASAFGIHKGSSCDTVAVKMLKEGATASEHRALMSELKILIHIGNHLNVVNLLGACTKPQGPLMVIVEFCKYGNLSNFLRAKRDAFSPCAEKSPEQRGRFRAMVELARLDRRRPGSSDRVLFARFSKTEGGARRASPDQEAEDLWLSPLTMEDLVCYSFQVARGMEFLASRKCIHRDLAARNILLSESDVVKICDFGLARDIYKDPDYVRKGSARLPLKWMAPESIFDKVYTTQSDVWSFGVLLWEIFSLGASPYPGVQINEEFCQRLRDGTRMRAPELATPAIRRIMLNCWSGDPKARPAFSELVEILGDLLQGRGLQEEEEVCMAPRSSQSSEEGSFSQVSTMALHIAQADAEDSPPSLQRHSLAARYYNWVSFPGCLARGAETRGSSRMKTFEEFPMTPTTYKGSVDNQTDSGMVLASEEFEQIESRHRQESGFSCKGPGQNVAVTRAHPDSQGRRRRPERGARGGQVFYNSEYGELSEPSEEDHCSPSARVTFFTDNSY

O=[N+]([O-])/C=C/c1ccc2c(c1)OCO2
residual activity [1]: 72% | residual activity [2]: 115% | residual activity [3]: 94% | residual activity [4]: 108% | residual activity [5]: 97% | residual activity [6]: 104% | residual activity [7]: 107% | residual activity [8]: 135% | residual activity [9]: 104% | residual activity [10]: 114% | residual activity [11]: 98% | residual activity [12]: 113% | residual activity [13]: 77% | residual activity [14]: 90% | residual activity [15]: 92% | residual activity [16]: 97% | residual activity [17]: 91% | residual activity [18]: 95% | residual activity [19]: 69% | residual activity [20]: 88%

CCn1cnc2c(Nc3cccc(Cl)c3)nc(N[C@@H]3CCCC[C@@H]3N)nc21
residual activity [1]: 12% | residual activity [2]: 76% | residual activity [3]: 11% | residual activity [5]: 34% | residual activity [6]: 113% | residual activity [7]: 53% | residual activity [8]: 118% | residual activity [9]: 79% | residual activity [10]: 85% | residual activity [11]: 39% | residual activity [12]: 55% | residual activity [13]: 9% | residual activity [14]: 18% | residual activity [15]: 3% | residual activity [16]: 63% | residual activity [17]: 15% | residual activity [18]: 18% | residual activity [19]: 1% | residual activity [20]: 50%

CCc1nc(-c2ccc(OC)cc2)[nH]c1-c1ccncc1
residual activity [1]: 81% | residual activity [2]: 104% | residual activity [3]: 80% | residual activity [4]: 121% | residual activity [7]: 124% | residual activity [8]: 102% | residual activity [9]: 109% | residual activity [10]: 104% | residual activity [11]: 101% | residual activity [12]: 109% | residual activity [13]: 105% | residual activity [14]: 111% | residual activity [15]: 102% | residual activity [20]: 100%

CC(C)(C)c1cc(C=C(C#N)C#N)cc(Br)c1O
residual activity [1]: 104% | residual activity [2]: 108% | residual activity [4]: 99% | residual activity [5]: 105% | residual activity [6]: 126% | residual activity [7]: 99% | residual activity [8]: 118% | residual activity [9]: 102% | residual activity [10]: 120% | residual activity [11]: 107% | residual activity [12]: 125% | residual activity [13]: 98% | residual activity [14]: 113% | residual activity [15]: 96% | residual activity [16]: 102% | residual activity [17]: 82% | residual activity [20]: 96%

COc1ccc2c(c[n+](C)c3c4cc5c(cc4ccc23)OCO5)c1OC
residual activity [1]: 93% | residual activity [2]: 85% | residual activity [3]: 44% | residual activity [7]: 57% | residual activity [9]: 100% | residual activity [11]: 80% | residual activity [12]: 121% | residual activity [13]: 76% | residual activity [15]: 77% | residual activity [16]: 96% | residual activity [17]: 47% | residual activity [18]: 92% | residual activity [19]: 75% | residual activity [20]: 85%

CN[C@@H]1C[C@H]2O[C@@](C)([C@@H]1OC)n1c3ccccc3c3c4c(c5c6ccccc6n2c5c31)C(=O)NC4
residual activity [16]: 0% | residual activity [17]: -1% | residual activity [18]: -1% | residual activity [19]: -1%

O=C1c2ccccc2-c2nc3nnnn3nc21
residual activity [2]: 113% | residual activity [3]: 81% | residual activity [4]: 118% | residual activity [5]: 135% | residual activity [6]: 125% | residual activity [7]: 132% | residual activity [8]: 118% | residual activity [9]: 106% | residual activity [10]: 112% | residual activity [11]: 103% | residual activity [14]: 104% | residual activity [15]: 78% | residual activity [18]: 103% | residual activity [19]: 78%

O=C1NC(=O)c2c1c1c3ccccc3n3c1c1c2c2ccccc2n1C1CCC3O1
residual activity [2]: 72% | residual activity [3]: 41% | residual activity [4]: 83% | residual activity [5]: 78% | residual activity [6]: 82% | residual activity [7]: 92% | residual activity [10]: 33% | residual activity [11]: 20% | residual activity [12]: 90% | residual activity [13]: 99% | residual activity [16]: 7% | residual activity [17]: 4% | residual activity [18]: 24% | residual activity [19]: 3% | residual activity [20]: 0%

O=C1Nc2ccc3ncsc3c2/C1=C/c1c[nH]cn1
residual activity [1]: 13% | residual activity [2]: 9% | residual activity [3]: 1% | residual activity [4]: 18% | residual activity [5]: 3% | residual activity [6]: 19% | residual activity [7]: 9% | residual activity [8]: 112% | residual activity [9]: 84% | residual activity [11]: 40% | residual activity [12]: 62% | residual activity [13]: 15% | residual activity [14]: 47% | residual activity [15]: 15% | residual activity [16]: 1% | residual activity [17]: 0% | residual activity [18]: 1% | residual activity [19]: 0% | residual activity [20]: 0%

COC(=O)[C@@]1(O)C[C@H]2O[C@]1(C)n1c3ccccc3c3c4c(c5c6ccccc6n2c5c31)C(=O)NC4
residual activity [1]: 5% | residual activity [2]: 10% | residual activity [3]: 11% | residual activity [4]: 20% | residual activity [5]: 2% | residual activity [6]: 17% | residual activity [7]: 2% | residual activity [8]: 88% | residual activity [9]: 36% | residual activity [10]: 2% | residual activity [11]: 0% | residual activity [12]: 7% | residual activity [13]: 1% | residual activity [14]: 3% | residual activity [15]: -1% | residual activity [16]: 0% | residual activity [17]: 0% | residual activity [18]: 0% | residual activity [19]: 1% | residual activity [20]: 0%

c1cc(-c2cnn3cc(-c4ccc(OCCN5CCCCC5)cc4)cnc23)ccn1
residual activity [2]: 47% | residual activity [3]: 5% | residual activity [9]: 72% | residual activity [12]: 87% | residual activity [13]: 31% | residual activity [14]: 28% | residual activity [15]: 2% | residual activity [16]: 0% | residual activity [17]: 0% | residual activity [18]: 0% | residual activity [19]: -1% | residual activity [20]: 1%

C[S+]([O-])c1ccc(-c2nc(-c3ccc(F)cc3)c(-c3ccncc3)[nH]2)cc1 (stereo not drawn)
residual activity [1]: 115% | residual activity [2]: 142% | residual activity [3]: 90% | residual activity [4]: 99% | residual activity [5]: 81% | residual activity [6]: 115% | residual activity [7]: 99% | residual activity [8]: 110% | residual activity [9]: 97% | residual activity [10]: 107% | residual activity [11]: 109% | residual activity [12]: 112% | residual activity [13]: 105% | residual activity [14]: 87% | residual activity [15]: 51% | residual activity [16]: 101% | residual activity [17]: 39% | residual activity [19]: 82% | residual activity [20]: 93%

N/C(=N\[N+](=O)[O-])N/N=C\c1ccc(-c2cccc([N+](=O)[O-])c2)o1
residual activity [5]: 92% | residual activity [6]: 95% | residual activity [7]: 92% | residual activity [16]: 86% | residual activity [17]: 72% | residual activity [18]: 73% | residual activity [19]: 48% | residual activity [20]: 58%

CC(C)[C@H](CO)Nc1nc(Nc2cccc(Cl)c2)c2ncn(C(C)C)c2n1
residual activity [1]: 13% | residual activity [2]: 98% | residual activity [3]: 15% | residual activity [7]: 56% | residual activity [8]: 118% | residual activity [10]: 90% | residual activity [11]: 26% | residual activity [12]: 79% | residual activity [13]: 19% | residual activity [14]: 23% | residual activity [15]: 0% | residual activity [16]: 88% | residual activity [17]: 43% | residual activity [18]: 17% | residual activity [19]: 2% | residual activity [20]: 42%

COc1cc(OC)c(/C=C2\C(=O)Nc3ccccc32)c(OC)c1
residual activity [1]: 81% | residual activity [2]: 107% | residual activity [3]: 88% | residual activity [4]: 102% | residual activity [5]: 90% | residual activity [10]: 97% | residual activity [11]: 94% | residual activity [12]: 102% | residual activity [13]: 92% | residual activity [14]: 86% | residual activity [15]: 76% | residual activity [16]: 92% | residual activity [17]: 94% | residual activity [18]: 83% | residual activity [19]: 72% | residual activity [20]: 76%

COc1cc2ncnc(Nc3ccc(OCc4ccccc4)cc3)c2cc1OC
residual activity [1]: 81% | residual activity [2]: 88% | residual activity [3]: 69% | residual activity [4]: 100% | residual activity [5]: 109% | residual activity [6]: 97% | residual activity [7]: 100% | residual activity [8]: 122% | residual activity [9]: 99% | residual activity [10]: 111% | residual activity [11]: 98% | residual activity [12]: 131% | residual activity [13]: 97% | residual activity [14]: 67% | residual activity [15]: 42% | residual activity [16]: 57% | residual activity [17]: 27% | residual activity [18]: 40% | residual activity [19]: 24% | residual activity [20]: 6%

COc1ccc2c(c1)/C(=C/c1cnc[nH]1)C(=O)N2
residual activity [1]: 25% | residual activity [2]: 65% | residual activity [3]: 3% | residual activity [4]: 53% | residual activity [5]: 12% | residual activity [6]: 61% | residual activity [7]: 14% | residual activity [14]: 69% | residual activity [15]: 16% | residual activity [18]: 10% | residual activity [19]: 0%

O=c1[nH]c2ccccc2n1C1CCN(Cc2ccc(-c3nc4cc5[nH]cnc5cc4nc3-c3ccccc3)cc2)CC1
residual activity [1]: 87% | residual activity [2]: 112% | residual activity [3]: 38% | residual activity [4]: 111% | residual activity [5]: 78% | residual activity [6]: 115% | residual activity [7]: 99% | residual activity [8]: 111% | residual activity [9]: 88% | residual activity [10]: 112% | residual activity [11]: 99% | residual activity [12]: 120% | residual activity [13]: 97% | residual activity [14]: 107% | residual activity [15]: 83% | residual activity [16]: 103% | residual activity [17]: 86% | residual activity [18]: 95% | residual activity [19]: 38% | residual activity [20]: 100%
